Legend:
[1] = tested on: Vero E6 infected with SARS-CoV-2; assay: morphology score (similarity to uninfected cells); higher = more like uninfected cells; conditions: 24 h
[2] = tested on: Vero E6 infected with SARS-CoV-2; assay: SARS-CoV-2 infection rate relative to infected DMSO; higher = more infection, active = 60 or less; conditions: 24 h

Row | Compound | morphology score [1] | SARS-CoV-2 infection rate [2]
1 | Cc1[nH]c(/C=C2\C(=O)Nc3ccc(S(=O)(=O)N(C)c4cccc(Cl)c4)cc32)c(C)c1C(=O)N1CCN(C)CC1 (10 µM) | 0.493 | 104% (inactive)
2 | C[N+](C)(CCOc1ccccc1)Cc1ccccc1 [bephenium-hydroxynaphthoate] (10 µM) | 0.171 | 94.5% (inactive)
3 | Cc1cc(C)c(CNC(=O)c2cc(-c3ccc(N4CCN(C)CC4)nc3)cc3c2c(C)cn3C(C)C)c(=O)[nH]1 (10 µM) | 0.171 | 98% (inactive)
4 | C[C@H](NC(=O)[C@@H](O)c1cc(F)cc(F)c1)C(=O)N[C@@H]1C(=O)N(C)c2ccccc2-c2ccccc21 (10 µM) | 0.165 | 101% (inactive)
5 | O=C(CCN1CCN(C(=O)OCc2cc(Cl)cc(Cl)c2)CC1)c1ccc2[nH]c(=O)oc2c1 (10 µM) | 0.127 | 99.5% (inactive)
6 | CN1CCN(c2ccc(-c3cccc(CN4CCOCC4)c3)cc2NC(=O)c2c[nH]c(=O)cc2C(F)(F)F)CC1 (10 µM) | 0.0309 | 115% (inactive)
7 | CCC1(c2ccccc2)C(=O)N(COC)C(=O)N(COC)C1=O [eterobarb] (10 µM) | -0.0955 | 106% (inactive)
8 | COc1cc2c(cc1OC)[C@H](C)NCC2 [Isoquinoline,-6,7-dimethoxy-1-methyl-1,2,3,4-tetrahydro,] (10 µM) | 0.0205 | 105% (inactive)
9 | C[C@@H](CN1CCC(n2c(=O)[nH]c3cc(Cl)ccc32)CC1)NC(=O)c1ccc2ccccc2c1 (10 µM) | 0.46 | 87% (inactive)
10 | CCC(=O)OCC(=O)[C@@]1(OC(=O)CC)[C@@H](C)C[C@H]2[C@@H]3CCC4=CC(=O)C=C[C@]4(C)[C@@]3(Cl)[C@@H](O)C[C@@]21C [beclomethasone-dipropionate] (10 µM) | 0.126 | 105% (inactive)
11 | CC[N+](C)(CC)CC(=O)Nc1c(C)cccc1C [N-methyllidocaine-iodide] (10 µM) | 0.0478 | 100% (inactive)
12 | CCCCCNC(=N)N/N=C/c1c[nH]c2ccc(OC)cc12 [tegaserod] (10 µM) | 0.0727 | 100% (inactive)
13 | O=C(O)CCNc1cc(N2CCc3ccccc3CC2)nc(-c2ccccn2)n1 (10 µM) | 0.19 | 101% (inactive)
14 | CC(=O)OCC(=O)[C@@]1(O)CC[C@H]2[C@@H]3CCC4=CC(=O)C=C[C@]4(C)[C@@]3(Cl)[C@@H](Cl)C[C@@]21C [dichlorisone-acetate] (10 µM) | -0.00102 | 102% (inactive)
15 | CNC(=O)c1ccc(N2C(=S)N(c3cnc(C#N)c(C(F)(F)F)c3)C(=O)C23CCC3)cc1F [apalutamide] (10 µM) | 0.0169 | 109% (inactive)
16 | CN1[C@@H]2C[C@@H](O)C[C@H]1[C@@H]1O[C@@H]12 [scopine] (10 µM) | 0.146 | 93.5% (inactive)
17 | CC(=C(CCO)SSCC1CCCO1)N(C=O)Cc1cnc(C)nc1N (stereo in doubt) [fursultiamine] (10 µM) | 0.0723 | 110% (inactive)
18 | CN1CCN2c3c(cccc31)[C@@H]1CN(CCCC(=O)c3ccc(F)cc3)CC[C@@H]12 [lumateperone] (10 µM) | 0.348 | 86% (inactive)
19 | CCC(NC(C)C)C(O)c1ccc(O)c2[nH]c(=O)ccc12 (centres undefined) [procaterol] (10 µM) | 0.142 | 88% (inactive)
20 | Nc1ncccc1-c1nc2ccc(-c3ccccc3)nc2n1-c1ccc(C2(N)CCC2)cc1 (10 µM) | 0.702 | 29.5% (active)
21 | CC(=O)Oc1ccccc1C(=O)O [aspirin] (10 µM) | -0.027 | 98% (inactive)
22 | Cc1nc(Nc2cnn(C3CCNCC3)c2)nc2c1N(C)C(=O)c1cc3ccccc3cc1N2C (0.833333 µM) | 0.143 | 104% (inactive)
